Screening data (PubChem)
SMN2 splice enh – SMN2 splice variant enhancement; HEK293 SMN2-luciferase splicing reporter, luminescence, 30-36 h; Potency, µM (doses to about 46.1 µM), inactives show top-dose activity change, positive = activation, actives largely listed as activators; 210,000 compounds, 2.8% hits; also: % of control where 0% means no effect; nearly all actives have a fitted effect of over 55% in size
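HEK293 cells carry an SMN2 minigene-luciferase reporter in which exon 7 inclusion puts luciferase in frame. Cells were seeded at 2000 cells/well, attached for 10-12 hours, then exposed to compounds for 30-36 hours at 37C before ONE-Glo luminescence.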
FLuc counter – inhibits or activates purified firefly luciferase, miR-21 counter-screen | Potency, µM (series often up to 57.5 µM), for the others: at the highest dose activity change, negative = inhibition, hits mostly inhibitors | P08659 | purified FLuc, Km substrates, luminescence inhibition | 360,000 compounds, 6.9% hits;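 also: plate controls were vehicle for no effect and reference inhibitor for full effect; nearly all actives have a fitted effect of over 55% in size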
Target sequence (P08659 whole entry, looked up): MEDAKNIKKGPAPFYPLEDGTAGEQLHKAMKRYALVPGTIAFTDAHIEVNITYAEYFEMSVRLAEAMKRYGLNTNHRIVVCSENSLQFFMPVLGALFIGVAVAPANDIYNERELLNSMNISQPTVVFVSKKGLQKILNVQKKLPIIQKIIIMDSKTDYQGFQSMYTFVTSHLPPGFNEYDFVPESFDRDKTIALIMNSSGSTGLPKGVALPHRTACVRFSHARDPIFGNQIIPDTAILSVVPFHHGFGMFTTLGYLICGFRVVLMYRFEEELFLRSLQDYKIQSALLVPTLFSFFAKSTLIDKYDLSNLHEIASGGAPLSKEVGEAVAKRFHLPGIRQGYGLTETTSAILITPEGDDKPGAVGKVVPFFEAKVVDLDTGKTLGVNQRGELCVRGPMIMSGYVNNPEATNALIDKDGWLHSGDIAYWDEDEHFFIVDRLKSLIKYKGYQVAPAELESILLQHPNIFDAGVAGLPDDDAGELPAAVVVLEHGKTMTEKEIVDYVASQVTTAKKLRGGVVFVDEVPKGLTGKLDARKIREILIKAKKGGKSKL
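Biochemical qHTS of compounds, final roughly 60 µM downward over six points, against 10 nM purified firefly luciferase using Km concentrations of substrates (10 uM D-luciferin, 10 uM ATP) in Tris acetate pH 7.5 buffer; luminescence output.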
NPC1 prom act – activators of NPC1 promoter; Potency, µM (series often up to 9.22 µM), inactives show at the top dose activation, usual class: activators; 320,000 compounds, 2.4% hits; Huh7 NPC1 promoter luciferase reporter, 24 h; also: % of control where 0% means no effect; nearly all actives have a fitted effect of over 60% in size
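Luminescence read-out of NPC1 promoter-driven luciferase in stably transfected Huh7 cells; compounds delivered in DMSO and left 24 h at 37C, 5% CO2, qHTS titration format.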
KinaseGlo FLuc – Kinase-Glo luciferase inhibition (counter-screen); Q27757; Kinase-Glo luciferase, ATP luminescence, 8 min; Potency, µM (top dose mostly 38.3 µM), for the others: top-dose activity change, negative = inhibition, actives largely listed as inhibitors; 200,000 compounds, 0.28% hits; AID 1379; also: % is scaled to controls: 0 for no effect and ±100 for the full control effect; nearly all actives have a fitted effect of over 60% in size
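Kinase-Glo luciferase light output from ATP and luciferin was measured with 10 uM ATP, within the enzyme's linear range. Buffer: 50 mM imidazole pH 7.2, 50 mM KCl, 7 mM MgCl2, 0.01% Tween 20, 0.05% BSA; luminescence read after 8 min at ambient temperature.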
ELG1 genotox – induces genotoxicity in HEK293T cells with luciferase-tagged ELG1. HEK293T ELG1-luciferase reporter, luminescence, 16 h. Potency, µM (titrated, usually from 46 µM), for the others: top-dose activity change, positive = activation, actives largely listed as activators. 330,000 compounds, 1.3% hits. AID 504466; also: % of control where 0% means no effect; nearly all actives have a fitted effect of over 60% in size
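DMSO vehicle served as control against compound-treated ELG1-luciferase HEK293T cells; exposure lasted 16 hr at 37 °C and 5% CO2, followed by ONE-Glo luminescence detection after 30 min.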
Rab9 promoter act – activators of Rab9 promoter | Huh7 Rab9 promoter-luciferase reporter, luminescence, 24 h | Potency, µM (series often up to 9.22 µM), without a hit: top-dose activation, negative = inhibition, most hits filed as activators | 320,000 compounds, 2.8% hits | AID 485297; also: % of control where 0% means no effect; nearly all actives have a fitted effect of over 60% in size
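Luciferase signal after 10 min detection reagent at ambient indicates Rab9 promoter upregulation; stably transfected Huh7 cells were treated 24 h with compound in DMSO at 37 °C, 5% CO2.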
Starred values were filed as active, the others as inactive; ? = inconclusive; / = no result given; [ ] = dose if it differs, or a comment. Only some compounds are listed: those with a hit (about 7.4% of all), similar ones and a draw of the others. Calls follow the shape of the dose curve; as a rule, active = well fitted curve in the direction sought with a large enough effect; inconclusive = small, poorly fitted or top-dose-only effect, or another doubt; inactive = no such curve, though single readings can be large; an effect the other way counts as inactive or inconclusive. Potency is read from the fitted curve at half-maximal effect.

SMILES	SMN2 splice enh	FLuc counter	NPC1 prom act	KinaseGlo FLuc	ELG1 genotox	Rab9 promoter act
COc1ccc2nc(/C=N/NC(=O)[C@H](C)NC(=O)OC(C)(C)C)ccc2c1	?	5.36µM*	11.6%	1.9%	?	16.8%
CC1CCCN(C(=O)COC(=O)COc2ccc(Cl)cc2)C1 (configuration not stated)	/	/	/	/	1.4%	/
CC(C)c1ccc(OCc2ccc(C(=O)N3CCCC3)o2)cc1	/	16.9µM*	?	/	?	2µM*
Cc1cc(O)c(/C=N/Nc2ccc(Cl)cc2)c(=O)o1	-21.1%	2.69µM*	19.9%	-4.8%	9.6%	14.8%
Nc1n[nH]c(N)c1N=Nc1ccc2c(c1)OCO2	21.2%	12µM*	?	-2.4%	5.5%	?
CCc1cc2c(cc3c(=O)n(CC(=O)N4CCN(c5cccc(C)c5C)CC4)nc(CC)n32)s1	-3.3%	-12.5%	/	/	/	/
Cc1ccc(-c2nc3cc(C(C)C)ccc3o2)cc1NC(=O)c1cc2ccccc2o1	-8.2%	2.39µM*	/	/	/	/
COc1ccccc1C(=O)OCC(=O)NC(C)CCc1ccccc1 (configuration not stated)	/	-2.2%	-5.1%	/	0.9%	1.6%[1.84 µM]
CCC1=C2CC[C@H]3C(=O)N(c4ccccc4)C(=O)[C@H]3[C@H]2[C@@]2(Cc3ccccc3)C(=NCCc3c[nH]c4ccccc34)OC(=O)N2C1=O	-9.4%	/	/	1.2%	/	/
O=C(NNC(=O)c1ccc(NC(=O)c2ccccc2)cc1)c1ccccc1	4.5%	-2.8%	-5.7%	1.2%	18.3%	-1.0%
CN1CCc2ccccc2[C@@H]1Cc1ccccc1NC(=O)c1sc2ccccc2c1Cl	3.4%[9.22 µM]	/	/	-10.5%[7.66 µM]	/	/
CCN(CC)C(=O)Cn1c(SCCOc2ccc(Cl)cc2)nc2ccccc21	/	-8.2%	/	/	/	/
CCOc1ccc(N/C=C/C(=O)c2ccc(OC)c(OC)c2)cc1	/	3.01µM*	3.16µM*	/	18.3µM*	4.47µM*
CC(C)(C)C(=O)N1CCN(c2nc3ccc(Cl)cc3s2)CC1	/	10.7µM*	2µM*	/	?	?
COc1ccc2c(=O)c(-c3ccc4c(c3)OCO4)coc2c1	11.2µM*	0.675µM*	0.355µM*	?	2.91µM*	0.398µM*
CC(C)(C)c1ccc(C(=O)Nc2ccc(Cl)cc2)cc1	3.55µM*	?	2.82µM*	-2.4%	?	1.41µM*
COc1ccc(C(=O)Nc2ccc(N3CCN(C)CC3)cc2)cc1	/	19µM*	?	/	?	?
Cc1cc(N/N=C/c2ccc(Cl)cc2Cl)nc(NCc2ccccc2)n1	-49.0%	?	-9.3%	-4.1%	-9.2%	-10.4%
COc1ccc(Cl)cc1NC(=O)Cn1nc(Cc2ccncc2)c2ccccc2c1=O	-10.3%	7.4%	/	/	/	/
O=C(/C=C/c1ccc(Br)cc1)c1ccc(NC2=NCCCS2)cc1	/	?	1.2%	-10.6%	-14.4%	-3.8%
Cc1ccc2nc(-c3ccc(NC(=O)COc4ccccc4)cc3)sc2c1	1.26µM*	3.01µM*	/	/	/	/
CC(C)(C)c1ccc(OCc2ccc(C(=O)NN)o2)cc1	/	15.1µM*	0.398µM*	/	?	0.794µM*
CN1CCN(Cc2ccc(OCc3ccccc3)cc2)CC1	-5.1%	13.5µM*	?	0.1%	?	?
O=C(O)CCSC1CC(=O)N(c2ccccc2)C1=O (configuration not stated)	/	-2.1%	0.6%	/	0.6%	3.4%
CCN1c2ccccc2-c2nc(SCC(=O)Nc3cc(F)ccc3F)ncc2S1(=O)=O	/	1.3%	/	/	/	/
SMILES	SMN2 splice enh	FLuc counter	NPC1 prom act	KinaseGlo FLuc	ELG1 genotox	Rab9 promoter act
Nc1ccn([C@@H]2O[C@H](COC(=O)C34CC5CC(CC(C5)C3)C4)[C@@H](O)[C@@H]2O)c(=O)n1	-10.7%[9.22 µM]	/	/	-6.1%[7.66 µM]	/	/
Nc1nc2c(nc(Sc3ccc(Cl)cc3)n2C2OC(CO)C(O)C2O)c(=O)[nH]1 (configuration not stated)	-5.6%	/	/	-0.2%	/	/
Cc1ccc(S(=O)(=O)N2CCCc3cc(NC(=O)c4ccccc4Cl)ccc32)cc1	/	3.1%	/	/	/	/
O=c1ccccn1CCOc1ccc(Cl)cc1	/	-8.7%	11.4%	/	-2.0%	14.1%
Cc1c(NC(=O)c2ccc3c(c2)OCO3)cccc1-c1nc2ccccc2s1	-10.7%	3.38µM*	4.8%	-4.7%	3.8%	2.6%
COc1ccc(-c2csc(=Nc3ccccc3)n2CCO)cc1	-71.4%	16.9µM*	21.4%	3.1%	?	-4.8%
Cc1cc(NC(=O)CSc2nc3c(cc2C#N)CCC3)no1	/	?	0.501µM*	/	4.11µM*	0.501µM*
Cc1ccc(C2NC(=O)NC3=C2CCc2ccccc23)cc1 (configuration not stated)	-23.4%	3.01µM*	?	2.8%	?	17.7%
O=C1c2ccccc2C(=O)N1Cc1cc(-c2ccccc2)no1	-76.9%	-12.2%	0.3%	4.0%	-1.1%	-7.0%
CCCc1c(C(=O)N/N=C/C(C)=C/c2ccco2)nnn1-c1nonc1N	/	-18.2%	3.6%	/	1.4%	0.0%
CCOc1ccc(/C=N/NC(=O)c2cc(-c3ccccc3)nc3ccccc23)cc1O	/	15.1µM*	0.5%	/	-17.9%	0.5%
CC1CCN(c2ccc(-c3cccc(NS(=O)(=O)c4ccc(F)cc4F)c3)nn2)CC1	/	1.69µM*	/	/	/	/
COc1c(Cl)cc(Cl)cc1C(=O)Nc1cccc(-c2nc3ccccc3o2)c1C	11.5%	-7.8%	/	/	/	/
Cc1c(NC(=O)Nc2cccc(C(F)(F)F)c2)sc2nc3n(c(=O)c12)CCC(C)CC3 (configuration not stated)	-3.4%	-2.2%	/	/	/	/
CCc1ccc(Nc2nnc(SCC(=O)c3c(N)n(C4CC4)c(=O)[nH]c3=O)s2)cc1	/	0.601µM*	25.2%	/	11.2%	27.1%
CCCOc1ccc(C(=O)Nc2ccc(Cl)cn2)cc1	?	0.849µM*	0.708µM*	-12.7%	?	0.501µM*
C/C(=N\Nc1nc2ccccc2c(=O)n1O)c1ccco1	/	10.7µM*	29.5%	/	?	3.16µM*
Cc1cc(C)nc(N/N=C/c2ccccc2OCc2ccccc2)n1	-1.7%	?	-1.5%	0.0%	-1.8%	0.8%
CCCCC/C=C\C/C=C\C/C=C\C/C=C\CCCC(=O)C(F)(F)F	/	/	/	1.7%[39.9 µM]	/	/
COc1cccc(-c2nc(SCC(=O)Nc3ccc4c(c3)OCCO4)c(-c3ccc(C)cc3)[nH]2)c1	-24.2%	-8.5%	/	/	/	/
CCCC(=O)Oc1ccc(-c2nccc(C(OC)OC)n2)cc1	-1.1%	13.5µM*	7.0%	2.7%	12.4%	?
O=C1OC(=O)c2ccccc21	-1.1%	/	/	/	/	/
